Test results reported in ChEMBL document CHEMBL4513216, “Probing the Open Global Health Chemical Diversity Library for Multistage-Active Starting Points for Next-Generation Antimalarials” (ACS Infect Dis, 2020).
In all, about 69,000 compounds went through this assay and about 8,600 (12%) showed an effect of 50% or more. This excerpt belongs to a sample that is enriched for strong results.

These compounds were tested on Plasmodium berghei (assay: Screen against P. berghei liver stage (PbLuc), transformed with Luciferase, at 10uM). Details: tested at 10 uM.
Assay type: functional, HepG2
Compound `CC(=O)N1CCC(C(=O)N2CCCC(Cc3ccccn3)C2)CC1` (stereo not drawn) has an INHIBITION of -6.92%.
`O=C(Nc1nc2c(s1)CN(S(=O)(=O)C1CC1)CC2)C1CC1` gave an INHIBITION of 37.9%.
Compound `O=C(COc1ccc(Cl)cc1)N1CCN(c2cnccn2)CC1` has an INHIBITION of -126%.
For `O=C(CS(=O)(=O)Cc1cc(Cl)c2c(c1)OCO2)N1CCCC1`, the INHIBITION was 21%.
`Cc1nc(CN2C(=O)COC3(CCN(C)CC3)C2C)cs1` (stereo not drawn) gave an INHIBITION of 8.03%.
For `CC(C)C(O)CNC(=O)Nc1cnn(C(C)C)c1` (stereo not drawn), the INHIBITION was -4.73%.
In the case of `O=C(NC1CCCC1)N1CCCCC1c1nc(C2CC2)no1` (stereo not drawn), the INHIBITION is reported as 38.6%.
`CN1CCN(Cc2cnn(-c3ccccc3Cl)c2)[C@H]2CS(=O)(=O)C[C@H]21` showed an INHIBITION of -54.8%.
`O=C(Nc1cccc(CN2CCOC2=O)c1)N1CCOCC1` showed an INHIBITION of 5.14%.
`Cn1cc(N2CC3(CCN(CC4CCOCC4)CC3)OCC2=O)cn1` was tested, and the INHIBITION was -24.5%.
`NC(=O)NC(=O)CCN1CCCC1c1nc(C2CCCCC2)co1` (stereo not drawn) gave an INHIBITION of -5.33%.
Work on `CC(NCc1ccnc(OC2CCC2)c1)c1cnn(C)c1` (stereo not drawn) yielded an INHIBITION of -4.92%.
Work on `CN(CCCNC(=O)c1ccc(C#N)cc1)CC(F)(F)F` yielded an INHIBITION of 21.8%.
With `COc1ccc(CNc2cccnc2-n2cccn2)cc1OC` the INHIBITION was 23.9%.
`CC(C)n1cnnc1SCCN(C)c1ccccc1` was tested, and the INHIBITION was -34.8%.
In the case of `CCCn1cc(NC(=O)c2cccc(CN3CC[C@H](O)C3)c2)nn1`, the INHIBITION is reported as 65.6%.
`CC(C)(C)c1n[nH]c(C2CN(C(=O)c3csnn3)CCO2)n1` (stereo not drawn) gave an INHIBITION of 11.1%.
`CCn1cc(CN2CCC(NS(C)(=O)=O)CC2)cc1C#N` was tested, and the INHIBITION was 62.4%.
Work on `CCCc1cc(=O)[nH]c(-n2nc(C3CC3)cc2N)n1` yielded an INHIBITION of 94%.
In the case of `Cc1noc(-c2ccc(N3CCN(Cc4nccn4C)CC3)nc2)n1`, the INHIBITION is reported as 9%.
`O=C(NCCO)c1coc(Cn2cnc3ccccc32)n1` showed an INHIBITION of 52%.
`Cc1ccoc1CNCc1nnc2n1CC(C(F)(F)F)CC2` (stereo not drawn) gave an INHIBITION of 52.6%.
Compound `CCc1nc(CN2CCN(c3ncnc4cc(F)ccc34)CC2)no1` has an INHIBITION of 91.8%.
In the case of `CS(=O)(=O)Cc1ccc(C(=O)NCc2ccc(Cl)cc2Cl)cc1`, the INHIBITION is reported as 29.4%.
Work on `NCCc1c(-c2ccc(F)cc2)[nH][nH]c1=O` yielded an INHIBITION of 39.1%.
With `Cc1cc(C)n(CC2CCCN2C(=O)c2cnc3n[nH]c(C)c3c2)n1` (stereo not drawn) the INHIBITION was 13.6%.
Compound `Cc1ccc(CN2CCC3(CCCC(=O)N3)CC2)s1` has an INHIBITION of -24.5%.
Work on `CCOc1ccc(C(=O)NCc2ccnc(N3CCN(C)CC3)c2)cn1` yielded an INHIBITION of 14%.
